Results filed as inconclusive are left out. Activity calls are given as the source filed them. Unless noted, the call rests on the fitted dose curve.
Tests used:
[1] = Nuclear factor erythroid 2-related factor 2/antioxidant responsive element (Nrf2/ARE) small molecule agonists: qHTS cell viability counter screen in human keratinocytes (AID 1919968; active means well fitted curve in the direction sought with a large enough effect in the repeat runs; an effect the other way counts as inactive or inconclusive; further: nearly all actives have a fitted effect of over 55% in size; further: potency means the concentration at half of the fitted maximal effect)
Summary of the method: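 KeratinoSens HaCaT cells, 1,500/well, preincubated 5 h, then exposed to compounds in DMSO for 23 h at 37 C/5% CO2. Viability read as CellTiter-Fluor fluorescence after 1 h, in the same wells as the ARE-luciferase read.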

[2] = Nuclear factor erythroid 2-related factor 2/antioxidant responsive element (Nrf2/ARE) small molecule agonists: luciferase reporter gene qHTS assay in human keratinocytes (AID 1919969); further: nearly all actives have a fitted effect of over 35% in size; further: potency means the concentration at half of the fitted maximal effect
[3] = molecular target: Gonadotropin-releasing hormone receptor (Homo sapiens) (UniProt P30968); experiment: Human gonadotropin-releasing hormone receptor (GnRHR) small molecule agonists, calcium flux assay in GnRHR-HEK293 cells (AID 1920063); further: nearly all actives have a fitted effect of over 35% in size; further: potency means the concentration at half of the fitted maximal effect
Summary of the method: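 HEK293 cells stably expressing human GnRHR were dye-loaded for 1 h at 37 C. Compound was added in agonist mode and fluorescence (Ex/Em 480/540) recorded kinetically for 3 min. Fifteen concentrations, triplicates.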

[4] = molecular target: KiSS-1 receptor (Homo sapiens) (UniProt Q969F8); experiment: Human kisspeptin (KISS1R) small molecule agonists, calcium flux assay in KISS1R-HEK293 cells (AID 1920064; active means well fitted curve in the direction sought with a large enough effect in the repeat runs; an effect the other way counts as inactive or inconclusive)
Summary of the method: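 HEK293 cells stably expressing human KISS1R were loaded with calcium dye for 1 h at 37 C, then given compound; fluorescence (Ex/Em 480/540) was read kinetically for 3 min. Fifteen concentrations, triplicate.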

[5] = G protein-coupled receptor (GPCR) small molecule agonists, calcium flux assay: HEK293 wild type cell line counter screen (AID 1920065)
Summary of the method: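 Wild-type HEK293 cells plated 18 h, loaded with calcium dye 1 h at 37 C, then compounds added in agonist mode (ATP as positive control). Kinetic fluorescence Ex/Em 480/540 recorded 3 min at 1 sec intervals; 15 concentrations, triplicate.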

[6] = p53 small molecule agonists, cell-based qHTS assay with human liver microsomes: qHTS cell viability counter screen (AID 1963579); further: nearly all actives have a fitted effect of over 45% in size
Summary of the method: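 Seed p53RE-bla cells at 4,000 per well; incubate 5 h at 37 C; add compound, human liver microsomes and NADPH; incubate 16 h at 37 C; add CellTiter-Glo; after 30 min at room temperature, read luminescence.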

[7] = p53 small molecule agonists, cell-based qHTS assay with rat liver microsomes: qHTS cell viability counter screen (AID 1963580); further: nearly all actives have a fitted effect of over 45% in size
Summary of the method: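 HCT-116 p53RE-bla, 4,000 cells/well, 5 h pre-incubation; cpd + rat liver microsomes 0.5 mg/mL + NADPH 0.5 mg/mL (final); 16 h, 37 C; CellTiter-Glo, 30 min RT; luminescence.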

[8] = p53 small molecule agonists, cell-based qHTS assay: qHTS cell viability counter screen (AID 1963581); further: nearly all actives have a fitted effect of over 45% in size; further: potency means the concentration at half of the fitted maximal effect
Summary of the method: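 p53RE-bla HCT-116 cells, compounds added 5 h after plating and incubated 16 h at 37 C. Cytotoxicity measured in the same wells as intracellular ATP by CellTiter-Glo luminescence after 30 min at room temperature.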

[9] = cAMP Responsive Elements (CRE) small molecule agonists, cell-based qHTS assay (AID 1963590)
Summary of the method: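 CRE-bla HEK 293T cells, 2,000/well in DMEM with 10% dialyzed FBS and 25 mM HEPES, pre-incubated 18 h at 37 C, then exposed to compound 3 h at 37 C. Beta-lactamase reporter read with LiveBLAzer B/G FRET substrate after 2 h at room temperature.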

[10] = cAMP Responsive Elements (CRE) small molecule antagonists, cell-based qHTS assay (AID 1963591; active means well fitted inhibition curve with a large enough effect in the signal ratio in the repeat runs, not every such curve was filed as active; the % refers to the signal ratio)
Summary of the method: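 CRE-bla HEK293T cells plated 18 h, then given compound plus NKH477 at 0.25 uM final for 3 h at 37C. Beta-lactamase reporter read with LiveBLAzer B/G FRET substrate after 2 h at room temperature.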

[11] = molecular target: Beta-2 adrenergic receptor (Homo sapiens) (UniProt P07550); experiment: Adrenergic beta2 receptor (ADRB2) small molecule antagonists, cell-based qHTS assay (AID 1963592); further: series mostly up to about 92 µM; nearly all actives have a fitted effect of over 50% in size
Summary of the method: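 Cells (CHO, stable ADRB2 overexpression) incubated 18-20hr at 37C; compounds added from DMSO; agonist mix (1nM isoproterenol, 100uM IBMX, 25uM Ro-20-1724) added; 0.5hr RT; d2-cAMP and anti-cAMP-cryptate added; 1hr RT; 665/615 nm read.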

[12] = molecular target: D(2) dopamine receptor (Homo sapiens) (UniProt P14416); experiment: Dopamine D2 receptor (DRD2) small molecule agonists, cell-based qHTS assay (AID 1963594); further: nearly all actives have a fitted effect of over 35% in size
Summary of the method: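 cAMP accumulation in DRD2-HEK293 cells measured by HTRF after 1 h detection; compounds added 10 min before NKH477 (200nM […]) forskolin-analogue stimulation, 30 min at room temperature, with Ro20-1724 present at 0.1 mM final.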

[13] = molecular target: D(2) dopamine receptor (Homo sapiens) (UniProt P14416); experiment: Dopamine D2 receptor (DRD2) small molecule antagonists, cell-based qHTS assay (AID 1963595; active means well fitted inhibition curve with a large enough effect in the signal ratio in the repeat runs, with a control signal flat; the % refers to the signal ratio; further: potency means the concentration at half of the fitted maximal effect)
Summary of the method: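 Antagonism was scored as restored cAMP in HEK293-DRD2 cells. These cells were stimulated with 200 nM NKH477 and 12 nM quinpirole for 30 min at room temperature, in the presence of 0.1 mM Ro20-1724.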

[14] = molecular target: 5-hydroxytryptamine receptor 2A (Homo sapiens) (UniProt P28223); experiment: 5-hydroxytryptamine receptor 2A (HTR2A) small molecule antagonists, cell-based qHTS assay (AID 1963586); further: nearly all actives have a fitted effect of over 45% in size
Summary of the method: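 Antagonist-mode intracellular calcium assay: DOI (4 nM) added after 5 min compound pre-incubation at room temperature to dye-loaded HTR2A-CHO cells. Fluorescence followed for 3 min, sampled every second.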

[15] = molecular target: 5-hydroxytryptamine receptor 2A (Homo sapiens) (UniProt P28223); experiment: 5-hydroxytryptamine receptor 2A (HTR2A) small molecule agonists, cell-based qHTS assay (AID 1963587); further: nearly all actives have a fitted effect of over 30% in size
Summary of the method: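 Kinetic calcium-flux fluorescence (2 min, 1 sec intervals) after compound addition in agonist mode. HTR2A-CHO cells were cultured 18 h, then dye-loaded 1 h at 37 C.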

[16] = molecular target: Muscarinic acetylcholine receptor M1 (Homo sapiens) (UniProt P11229); experiment: Cholinergic receptor muscarinic 1 (CHRM1) small molecule antagonists, cell-based qHTS assay (AID 1963588); further: nearly all actives have a fitted effect of over 40% in size
Summary of the method: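 CHRM1-CHO calcium-flux assay, antagonist mode. Cells were seeded 18 h, dye-loaded 1 h at 37 C and given compound for 5 min at RT, then acetylcholine was added at 50nM. FDSS fluorescence was read 3 min; 15 concentrations, three runs.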

[17] = molecular target: Muscarinic acetylcholine receptor M1 (Homo sapiens) (UniProt P11229); experiment: Cholinergic receptor muscarinic 1 (CHRM1) small molecule agonists, cell-based qHTS assay (AID 1963589); further: nearly all actives have a fitted effect of over 35% in size
Summary of the method: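 CHO cells stably expressing human CHRM1 were loaded with calcium dye for 1 h at 37 C, then compound was added in agonist mode. Intracellular calcium fluorescence was followed kinetically at 1 s intervals. Fifteen concentrations were tested in three independent runs.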

[18] = molecular target: Beta-2 adrenergic receptor (Homo sapiens) (UniProt P07550); experiment: Adrenergic beta2 receptor (ADRB2) small molecule agonists, cell-based qHTS assay (AID 1963593);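 further: CHO cells stably overexpressing human ADRB2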
Summary of the method: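 CHO cells stably over-expressing ADRB2 were plated overnight at 37C, then dosed with compounds plus a stimulation mix containing 100uM IBMX and 25uM Ro-20-1724 for 0.5hr at room temperature. cAMP was measured by HTRF competition, 1hr.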

[19] = p53 small molecule agonists, cell-based qHTS assay with human liver microsomes (AID 1963577)
Summary of the method: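 Cells carrying a p53-responsive bla reporter were rested 5 h (37 C, 5% CO2) before compound transfer. Human liver microsomes plus NADPH, 0.5 mg/mL final apiece, supplied metabolism during the 16 h 37 C exposure.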

[20] = p53 small molecule agonists, cell-based qHTS assay with rat liver microsomes (AID 1963578)
Summary of the method: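 Fluorescence from a beta-lactamase reporter under a p53 response element was measured after cells had been incubated 16 h at 37 C with test compound and rat liver microsomes plus NADPH (0.5 mg/mL final each).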
On the % scale 0 is the no-effect control and ±100 the full control effect.

Beta-2 adrenergic receptor (Homo sapiens), sequence (P07550 whole entry, looked up): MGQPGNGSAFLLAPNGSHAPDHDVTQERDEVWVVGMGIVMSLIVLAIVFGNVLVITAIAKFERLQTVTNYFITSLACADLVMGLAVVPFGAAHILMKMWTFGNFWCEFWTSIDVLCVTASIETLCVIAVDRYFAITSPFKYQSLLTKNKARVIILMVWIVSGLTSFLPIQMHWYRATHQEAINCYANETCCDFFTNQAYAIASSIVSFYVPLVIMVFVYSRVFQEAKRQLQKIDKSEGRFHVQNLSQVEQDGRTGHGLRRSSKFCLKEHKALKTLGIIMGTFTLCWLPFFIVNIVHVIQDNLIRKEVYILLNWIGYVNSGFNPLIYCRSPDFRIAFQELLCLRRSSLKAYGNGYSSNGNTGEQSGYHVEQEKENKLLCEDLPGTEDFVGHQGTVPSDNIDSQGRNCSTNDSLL
KiSS-1 receptor (Homo sapiens), sequence (Q969F8 whole entry, looked up): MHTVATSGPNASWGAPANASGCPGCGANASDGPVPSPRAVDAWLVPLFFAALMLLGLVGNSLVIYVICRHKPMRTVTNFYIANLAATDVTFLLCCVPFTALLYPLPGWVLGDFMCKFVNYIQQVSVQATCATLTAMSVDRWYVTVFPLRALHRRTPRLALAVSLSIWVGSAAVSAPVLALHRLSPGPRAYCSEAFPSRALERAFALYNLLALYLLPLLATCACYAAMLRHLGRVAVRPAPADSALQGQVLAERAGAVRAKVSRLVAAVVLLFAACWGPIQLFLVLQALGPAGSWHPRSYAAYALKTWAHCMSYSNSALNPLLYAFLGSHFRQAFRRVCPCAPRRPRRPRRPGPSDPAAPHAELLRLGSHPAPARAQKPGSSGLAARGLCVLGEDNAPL
Muscarinic acetylcholine receptor M1 (Homo sapiens), sequence (P11229 whole entry, looked up): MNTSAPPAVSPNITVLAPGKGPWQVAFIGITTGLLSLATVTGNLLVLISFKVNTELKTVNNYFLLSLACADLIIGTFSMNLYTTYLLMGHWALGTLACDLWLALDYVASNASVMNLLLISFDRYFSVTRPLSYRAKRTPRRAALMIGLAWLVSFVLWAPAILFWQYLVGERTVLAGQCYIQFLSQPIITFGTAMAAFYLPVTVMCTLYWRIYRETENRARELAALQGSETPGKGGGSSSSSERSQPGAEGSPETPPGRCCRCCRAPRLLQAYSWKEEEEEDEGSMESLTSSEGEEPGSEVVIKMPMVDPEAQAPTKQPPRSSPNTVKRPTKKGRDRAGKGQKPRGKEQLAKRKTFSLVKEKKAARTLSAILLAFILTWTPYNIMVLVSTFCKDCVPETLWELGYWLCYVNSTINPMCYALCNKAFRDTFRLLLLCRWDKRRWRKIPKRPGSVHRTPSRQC
D(2) dopamine receptor (Homo sapiens), sequence (P14416 whole entry, looked up): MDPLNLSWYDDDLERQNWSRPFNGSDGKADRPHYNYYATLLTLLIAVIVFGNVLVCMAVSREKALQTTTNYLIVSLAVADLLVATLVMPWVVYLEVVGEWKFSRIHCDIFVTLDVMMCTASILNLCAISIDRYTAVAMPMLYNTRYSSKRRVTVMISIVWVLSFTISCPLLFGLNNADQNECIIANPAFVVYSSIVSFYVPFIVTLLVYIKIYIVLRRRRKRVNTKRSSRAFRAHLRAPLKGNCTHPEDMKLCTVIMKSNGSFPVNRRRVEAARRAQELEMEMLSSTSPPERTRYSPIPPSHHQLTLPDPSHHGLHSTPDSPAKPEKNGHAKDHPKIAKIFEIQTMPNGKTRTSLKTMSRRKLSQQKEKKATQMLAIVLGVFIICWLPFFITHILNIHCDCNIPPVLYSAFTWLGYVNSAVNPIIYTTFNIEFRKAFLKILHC
5-hydroxytryptamine receptor 2A (Homo sapiens), sequence (P28223 whole entry, looked up): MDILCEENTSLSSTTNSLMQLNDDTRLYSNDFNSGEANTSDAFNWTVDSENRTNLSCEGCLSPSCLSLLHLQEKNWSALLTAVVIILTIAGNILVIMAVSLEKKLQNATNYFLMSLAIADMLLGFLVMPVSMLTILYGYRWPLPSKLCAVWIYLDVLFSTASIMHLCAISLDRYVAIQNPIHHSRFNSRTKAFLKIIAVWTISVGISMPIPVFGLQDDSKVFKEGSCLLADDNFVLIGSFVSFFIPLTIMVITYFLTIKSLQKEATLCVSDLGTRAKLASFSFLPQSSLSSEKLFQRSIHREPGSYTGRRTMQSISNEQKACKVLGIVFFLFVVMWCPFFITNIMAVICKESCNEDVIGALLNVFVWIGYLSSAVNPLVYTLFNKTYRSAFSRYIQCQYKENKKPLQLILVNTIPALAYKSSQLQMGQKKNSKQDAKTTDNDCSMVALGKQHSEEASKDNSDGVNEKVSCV
Gonadotropin-releasing hormone receptor (Homo sapiens), sequence (P30968 whole entry, looked up): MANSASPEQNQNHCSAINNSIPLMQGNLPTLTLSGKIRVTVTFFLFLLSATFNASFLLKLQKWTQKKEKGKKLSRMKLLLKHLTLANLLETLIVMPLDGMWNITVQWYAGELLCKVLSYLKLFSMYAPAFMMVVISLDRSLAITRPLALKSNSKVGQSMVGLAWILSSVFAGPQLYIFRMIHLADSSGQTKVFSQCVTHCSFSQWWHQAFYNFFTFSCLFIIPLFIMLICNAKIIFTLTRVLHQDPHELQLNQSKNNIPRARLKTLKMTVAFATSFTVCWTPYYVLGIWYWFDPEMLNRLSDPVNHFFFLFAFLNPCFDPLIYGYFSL

CC(C)C(Br)C(=O)NC(N)=O (centres undefined)
inactive: Potency [1] | Potency [2] | Potency [3] | Potency [4] | Potency [5] | Potency [6] | Potency [7] | Potency [8] | Potency [9] | Potency [10] | Potency [11] | Potency [12] | Potency [13]

CNC(=O)CSP(=O)(OC)OC
inactive: Potency [1] | Potency [2] | Potency [3] | Potency [4] | Potency [5] | Potency [6] | Potency [14] | Potency [15] | Potency [16] | Potency [17] | Potency [9] | Potency [10] | Potency [11] | Potency [18] | Potency [12]

CCC1CCC(=O)O1 (centres undefined)
inactive: Potency [1] | Potency [2] | Potency [3] | Potency [4] | Potency [5] | Potency [6] | Potency [7] | Potency [14] | Potency [15] | Potency [16] | Potency [17] | Potency [9] | Potency [10] | Potency [11] | Potency [18] | Potency [12] | Potency [13]

CC(=O)c1ccc(-c2ccccc2)cc1
inactive: Potency [1] | Potency [2] | Potency [3] | Potency [4] | Potency [19] | Potency [20] | Potency [6] | Potency [7] | Potency [15] | Potency [16] | Potency [17] | Potency [9] | Potency [10] | Potency [11] | Potency [12]

CCn1cc[n+](C)c1 (tested in a mixture with another compound)
inactive: Potency [1] | Potency [2] | Potency [3] | Potency [4] | Potency [5] | Potency [7] | Potency [8] | Potency [14] | Potency [15] | Potency [17] | Potency [9] | Potency [10] | Potency [11] | Potency [18] | Potency [12] | Potency [13]

CCCC[N+](CCCC)(CCCC)CCCC
inactive: Potency [1] | Potency [2] | Potency [3] | Potency [4] | Potency [19] | Potency [20] | Potency [6] | Potency [7] | Potency [14] | Potency [15] | Potency [16] | Potency [17] | Potency [10] | Potency [11] | Potency [12] | Potency [13]

CCCN
inactive: Potency [1] | Potency [2] | Potency [3] | Potency [4] | Potency [5] | Potency [7] | Potency [8] | Potency [14] | Potency [15] | Potency [16] | Potency [17] | Potency [9] | Potency [11] | Potency [18] | Potency [12] | Potency [13]

Brc1cccc(-c2ccccc2)c1
inactive: Potency [1] | Potency [2] | Potency [3] | Potency [4] | Potency [5] | Potency [8] | Potency [14] | Potency [15] | Potency [16] | Potency [17] | Potency [9] | Potency [18] | Potency [12]

Oc1cccc(Cl)c1
inactive: Potency [1] | Potency [2] | Potency [3] | Potency [4] | Potency [19] | Potency [20] | Potency [6] | Potency [7] | Potency [8] | Potency [14] | Potency [15] | Potency [16] | Potency [17] | Potency [9] | Potency [10] | Potency [11] | Potency [12] | Potency [13]

C[N+](C)(C)CCCl
inactive: Potency [1] | Potency [2] | Potency [3] | Potency [4] | Potency [19] | Potency [20] | Potency [6] | Potency [7] | Potency [14] | Potency [15] | Potency [16] | Potency [9] | Potency [11] | Potency [12] | Potency [13]

CCN1CCC2(CC1)COc1cc3c(cc12)N(C(=O)c1ccc(-c2ccc(-c4nnc(C)o4)cc2C)cc1)CC3
active: Potency [1] 25.2 µM | Potency [8] 42.2 µM
inactive: Potency [2] | Potency [3] | Potency [4] | Potency [19] | Potency [20] | Potency [14] | Potency [17] | Potency [11] | Potency [12] | Potency [13]

Cc1nc2ccccc2c(=O)n1-c1ccccc1Cl
inactive: Potency [1] | Potency [2] | Potency [3] | Potency [4] | Potency [19] | Potency [6] | Potency [7] | Potency [8] | Potency [14] | Potency [16] | Potency [9] | Potency [10] | Potency [11] | Potency [12] | Potency [13]

CC(Cc1ccc(O)cc1)NCC(O)c1cc(O)cc(O)c1 (centres undefined)
inactive: Potency [1] | Potency [2] | Potency [4] | Potency [5] | Potency [16] | Potency [17] | Potency [10]
active: Potency [3] 0.0338 µM | Potency [13] 5.96 µM

CC(Cc1ccc(OCC(=O)O)cc1)NCC(O)c1csc(C(F)(F)F)n1 (centres undefined)
inactive: Potency [1] | Potency [2] | Potency [3] | Potency [4] | Potency [19] | Potency [20] | Potency [6] | Potency [7] | Potency [14] | Potency [15] | Potency [16] | Potency [17] | Potency [9] | Potency [10] | Potency [13]

COc1ccc(C(=O)c2c(C)n(CCN3CCOCC3)c3ccccc23)cc1
inactive: Potency [1] | Potency [2] | Potency [3] | Potency [4] | Potency [19] | Potency [20] | Potency [8] | Potency [14] | Potency [15] | Potency [16] | Potency [17]

CCCCCCCCCCCCN=C(N)N
inactive: activity change, negative = cytotoxicity [1] -1.49% [at 3.27 µM] | activity, positive = activation [2] -21.7% [at 3.27 µM] | activity change [3] 1.72% [at 2.04 µM, stronger effect = higher value] | activation [4] 1.8% [at 2.72 µM] | activation [19] 0.2% [at 2.33 µM] | activation [20] 0.708% [at 2.33 µM] | activity change, negative = cytotoxicity [6] -3.65% [at 2.33 µM] | activity change, negative = cytotoxicity [8] 10.9% [at 2.33 µM] | activation [15] -1.31% [at 2.65 µM] | activity, negative = inhibition [16] 8.27% [at 2.17 µM] | activation [17] -0.462% [at 2.72 µM] | activation [9] -0.694% [at 3.27 µM] | activity change, negative = inhibition [11] -9.86% [at 3.27 µM] | activation [12] -4% [at 3.27 µM] | activity change, negative = inhibition [13] -0.313% [at 3.28 µM]

O=[N+]([O-])c1cccc2c([N+](=O)[O-])cccc12
inactive: Potency [1] | Potency [3] | Potency [4] | Potency [5] | Potency [14] | Potency [15] | Potency [16] | Potency [17] | Potency [11] | Potency [12] | Potency [13]
active: Potency [2] 61.4 µM | Potency [8] 23.1 µM
